Assay results as given in the supplement of paper PMC11732987, “Enantioselective OTUD7B fragment discovery through chemoproteomics screening and high-throughput optimisation” (Communications Chemistry, 2025).

Experiments:
Test in all cases: log2 ratio of Biotin-Ahx-Ub-VS probe labelling (fragment/DMSO); higher = less target engagement (more negative = stronger competition), active = hit call of the paper (q ≤ 0.05, log2 ratio ≤ -1)
Details in all cases: compound concentration: 200 uM; treatment time: 3 h
ALG13 = target: T1, ALG13 (UniProt Q9NP73)
T1 sequence (whole entry): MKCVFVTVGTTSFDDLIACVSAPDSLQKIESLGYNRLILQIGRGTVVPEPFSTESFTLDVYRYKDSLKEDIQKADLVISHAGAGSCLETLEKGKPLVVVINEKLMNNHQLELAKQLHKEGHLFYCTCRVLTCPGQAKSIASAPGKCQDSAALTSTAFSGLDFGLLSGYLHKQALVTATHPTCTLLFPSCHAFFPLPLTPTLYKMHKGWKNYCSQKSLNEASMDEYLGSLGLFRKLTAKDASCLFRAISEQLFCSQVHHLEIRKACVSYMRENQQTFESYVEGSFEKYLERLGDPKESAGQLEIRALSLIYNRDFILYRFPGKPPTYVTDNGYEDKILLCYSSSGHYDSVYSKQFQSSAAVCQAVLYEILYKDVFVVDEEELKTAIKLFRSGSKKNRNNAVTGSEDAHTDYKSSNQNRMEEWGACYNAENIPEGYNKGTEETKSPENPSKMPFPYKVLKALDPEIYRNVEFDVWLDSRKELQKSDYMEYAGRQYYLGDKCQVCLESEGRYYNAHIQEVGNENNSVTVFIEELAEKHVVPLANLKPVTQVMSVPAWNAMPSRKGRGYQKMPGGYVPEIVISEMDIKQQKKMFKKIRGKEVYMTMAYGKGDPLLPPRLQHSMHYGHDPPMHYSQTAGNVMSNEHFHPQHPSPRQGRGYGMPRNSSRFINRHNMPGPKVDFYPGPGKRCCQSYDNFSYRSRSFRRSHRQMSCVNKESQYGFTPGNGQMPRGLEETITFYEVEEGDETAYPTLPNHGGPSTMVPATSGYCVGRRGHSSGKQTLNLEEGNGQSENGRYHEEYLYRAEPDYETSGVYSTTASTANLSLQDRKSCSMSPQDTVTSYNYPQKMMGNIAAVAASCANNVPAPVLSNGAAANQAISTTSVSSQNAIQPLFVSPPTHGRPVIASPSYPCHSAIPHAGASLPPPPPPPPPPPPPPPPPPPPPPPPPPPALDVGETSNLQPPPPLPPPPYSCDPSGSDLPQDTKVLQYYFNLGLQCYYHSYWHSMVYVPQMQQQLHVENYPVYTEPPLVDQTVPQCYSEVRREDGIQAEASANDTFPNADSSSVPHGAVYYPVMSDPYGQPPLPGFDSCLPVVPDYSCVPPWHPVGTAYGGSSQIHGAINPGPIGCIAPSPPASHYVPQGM
Outline: (§1)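 In triplicate, 495 µg of HEK293T lysate per sample was incubated with fragment at 200 µM or vehicle for 3 h. Biotin-Ahx-Ub-VS was then added to 0.5 µM final for 1 h, and labelled DUBs were captured with NeutrAvidin, digested with LysC and trypsin, and measured by diaPASEF LC-MS/MS. Data are average log2 fragment/vehicle ratios by unpaired t-test from global-median-normalised Spectronaut label-free quantities, restricted to proteins with ≥2 unique peptides.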

ATXN3 = ATXN3 (UniProt P54252)
Outline: as §1

BAP1 = target: T2, BAP1 (UniProt Q92560)
T2 sequence (whole entry): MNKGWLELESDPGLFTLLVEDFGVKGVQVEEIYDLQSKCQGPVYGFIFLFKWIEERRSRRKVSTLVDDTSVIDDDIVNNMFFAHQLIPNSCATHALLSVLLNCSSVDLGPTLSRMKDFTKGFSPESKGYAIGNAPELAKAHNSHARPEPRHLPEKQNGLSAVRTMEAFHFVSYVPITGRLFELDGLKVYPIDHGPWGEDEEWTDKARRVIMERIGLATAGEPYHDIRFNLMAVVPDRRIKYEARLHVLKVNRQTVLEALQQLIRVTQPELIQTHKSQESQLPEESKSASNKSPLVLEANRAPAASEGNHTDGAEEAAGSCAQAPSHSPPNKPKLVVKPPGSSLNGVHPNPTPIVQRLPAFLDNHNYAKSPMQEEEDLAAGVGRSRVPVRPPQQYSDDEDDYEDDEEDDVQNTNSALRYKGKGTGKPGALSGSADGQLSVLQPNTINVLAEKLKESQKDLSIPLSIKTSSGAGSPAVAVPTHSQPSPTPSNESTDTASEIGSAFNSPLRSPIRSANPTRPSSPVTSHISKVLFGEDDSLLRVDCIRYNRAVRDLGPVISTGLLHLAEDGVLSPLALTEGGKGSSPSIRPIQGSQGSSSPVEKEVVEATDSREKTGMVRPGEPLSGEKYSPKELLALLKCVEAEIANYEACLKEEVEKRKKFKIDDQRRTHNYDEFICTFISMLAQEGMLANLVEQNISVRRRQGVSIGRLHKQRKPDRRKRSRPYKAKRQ
Outline: as §1

EIF3F = EIF3F (UniProt O00303)
Outline: as §1

EIF3H = EIF3H (UniProt O15372)
Outline: as §1

FAM105A = target: T3, FAM105A (UniProt Q9NUU6)
T3 sequence (whole entry): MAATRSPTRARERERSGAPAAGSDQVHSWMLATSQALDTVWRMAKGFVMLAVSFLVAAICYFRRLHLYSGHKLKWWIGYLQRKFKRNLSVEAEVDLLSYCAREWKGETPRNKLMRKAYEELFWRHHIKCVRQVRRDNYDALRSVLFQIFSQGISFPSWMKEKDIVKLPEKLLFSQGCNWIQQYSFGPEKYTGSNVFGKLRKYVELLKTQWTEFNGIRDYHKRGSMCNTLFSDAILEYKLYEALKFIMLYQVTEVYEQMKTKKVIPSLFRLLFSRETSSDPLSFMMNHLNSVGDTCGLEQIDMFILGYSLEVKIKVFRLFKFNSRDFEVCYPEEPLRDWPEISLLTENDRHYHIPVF
Outline: as §1

OTUB1 = OTUB1 (UniProt Q96FW1)
Outline: as §1

OTUD4 = target: T4, OTUD4 (UniProt Q01804)
T4 sequence (whole entry): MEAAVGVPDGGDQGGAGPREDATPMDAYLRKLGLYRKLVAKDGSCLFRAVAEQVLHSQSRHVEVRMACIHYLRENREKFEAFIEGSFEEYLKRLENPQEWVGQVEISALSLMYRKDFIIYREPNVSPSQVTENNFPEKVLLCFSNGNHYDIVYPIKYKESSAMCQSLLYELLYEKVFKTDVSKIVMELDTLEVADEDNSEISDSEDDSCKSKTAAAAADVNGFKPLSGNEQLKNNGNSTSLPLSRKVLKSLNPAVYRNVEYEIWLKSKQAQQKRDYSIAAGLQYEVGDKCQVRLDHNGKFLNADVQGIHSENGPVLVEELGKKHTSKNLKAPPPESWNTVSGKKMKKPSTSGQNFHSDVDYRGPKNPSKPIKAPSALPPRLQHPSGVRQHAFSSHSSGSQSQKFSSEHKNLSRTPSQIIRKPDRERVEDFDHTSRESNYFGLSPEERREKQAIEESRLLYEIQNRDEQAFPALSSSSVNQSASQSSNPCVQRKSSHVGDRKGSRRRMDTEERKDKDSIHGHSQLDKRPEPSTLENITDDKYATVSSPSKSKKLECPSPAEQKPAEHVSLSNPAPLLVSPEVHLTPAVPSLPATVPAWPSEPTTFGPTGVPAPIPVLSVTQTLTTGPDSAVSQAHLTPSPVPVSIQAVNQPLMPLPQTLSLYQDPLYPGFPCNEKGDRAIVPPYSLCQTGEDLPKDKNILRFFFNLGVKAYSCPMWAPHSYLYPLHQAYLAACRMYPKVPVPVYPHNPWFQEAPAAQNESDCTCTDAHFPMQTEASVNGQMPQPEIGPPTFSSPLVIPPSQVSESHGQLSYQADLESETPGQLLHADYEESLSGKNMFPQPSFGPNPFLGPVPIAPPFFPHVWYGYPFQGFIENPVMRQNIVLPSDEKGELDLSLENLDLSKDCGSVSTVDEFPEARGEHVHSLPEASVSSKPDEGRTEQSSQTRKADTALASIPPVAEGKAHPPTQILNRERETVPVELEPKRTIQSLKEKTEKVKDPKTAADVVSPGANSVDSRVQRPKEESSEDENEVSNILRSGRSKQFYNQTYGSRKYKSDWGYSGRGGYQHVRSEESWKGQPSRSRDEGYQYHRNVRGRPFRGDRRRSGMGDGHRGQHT
Outline: as §1

OTUD5 = target: T5, OTUD5 (UniProt Q96G74)
T5 sequence (whole entry): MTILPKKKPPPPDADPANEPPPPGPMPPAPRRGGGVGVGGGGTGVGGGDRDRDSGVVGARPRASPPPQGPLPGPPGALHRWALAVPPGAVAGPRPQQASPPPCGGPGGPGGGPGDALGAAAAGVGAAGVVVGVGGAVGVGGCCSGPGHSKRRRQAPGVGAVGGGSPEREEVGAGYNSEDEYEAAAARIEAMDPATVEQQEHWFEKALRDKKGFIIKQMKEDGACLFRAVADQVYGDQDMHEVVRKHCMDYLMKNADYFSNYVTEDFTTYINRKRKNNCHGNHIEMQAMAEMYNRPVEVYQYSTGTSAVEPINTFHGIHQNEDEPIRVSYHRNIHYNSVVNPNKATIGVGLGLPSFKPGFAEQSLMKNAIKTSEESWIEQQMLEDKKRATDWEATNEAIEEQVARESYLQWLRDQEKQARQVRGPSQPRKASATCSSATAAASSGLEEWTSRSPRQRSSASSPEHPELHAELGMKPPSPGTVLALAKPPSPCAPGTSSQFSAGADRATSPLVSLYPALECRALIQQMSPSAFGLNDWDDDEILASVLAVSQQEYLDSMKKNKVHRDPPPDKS
Outline: as §1

Measured: log2 ratio of Biotin-Ahx-Ub-VS probe labelling

ATXN3, sequence (P54252 whole entry): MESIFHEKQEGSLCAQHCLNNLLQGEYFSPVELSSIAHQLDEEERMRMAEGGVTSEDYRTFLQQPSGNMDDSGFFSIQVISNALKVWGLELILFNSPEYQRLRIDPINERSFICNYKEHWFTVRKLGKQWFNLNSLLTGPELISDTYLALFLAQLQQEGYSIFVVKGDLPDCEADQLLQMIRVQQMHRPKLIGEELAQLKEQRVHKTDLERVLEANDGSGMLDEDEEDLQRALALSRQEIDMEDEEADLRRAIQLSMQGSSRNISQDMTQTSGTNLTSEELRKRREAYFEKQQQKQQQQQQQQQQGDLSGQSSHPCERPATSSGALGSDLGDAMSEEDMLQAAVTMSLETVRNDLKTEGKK
EIF3F, sequence (O00303 whole entry): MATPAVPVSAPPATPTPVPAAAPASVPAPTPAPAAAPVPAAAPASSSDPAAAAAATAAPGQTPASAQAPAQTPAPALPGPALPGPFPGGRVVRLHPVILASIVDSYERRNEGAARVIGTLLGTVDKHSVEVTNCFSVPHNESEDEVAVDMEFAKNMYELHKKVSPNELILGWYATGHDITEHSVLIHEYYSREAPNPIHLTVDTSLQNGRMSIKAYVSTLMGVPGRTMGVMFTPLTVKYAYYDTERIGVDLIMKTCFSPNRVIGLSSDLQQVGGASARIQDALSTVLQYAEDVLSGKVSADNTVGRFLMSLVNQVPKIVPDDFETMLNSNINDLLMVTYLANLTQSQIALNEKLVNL
OTUB1, sequence (Q96FW1 whole entry): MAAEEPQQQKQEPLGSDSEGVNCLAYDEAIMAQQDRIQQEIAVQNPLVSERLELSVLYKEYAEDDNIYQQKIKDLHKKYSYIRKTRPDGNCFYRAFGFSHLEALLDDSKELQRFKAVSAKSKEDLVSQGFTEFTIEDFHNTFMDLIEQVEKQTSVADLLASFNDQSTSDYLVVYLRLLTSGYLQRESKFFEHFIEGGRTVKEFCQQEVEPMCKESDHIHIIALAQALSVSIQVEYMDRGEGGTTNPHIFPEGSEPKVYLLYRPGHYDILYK
EIF3H, sequence (O15372 whole entry): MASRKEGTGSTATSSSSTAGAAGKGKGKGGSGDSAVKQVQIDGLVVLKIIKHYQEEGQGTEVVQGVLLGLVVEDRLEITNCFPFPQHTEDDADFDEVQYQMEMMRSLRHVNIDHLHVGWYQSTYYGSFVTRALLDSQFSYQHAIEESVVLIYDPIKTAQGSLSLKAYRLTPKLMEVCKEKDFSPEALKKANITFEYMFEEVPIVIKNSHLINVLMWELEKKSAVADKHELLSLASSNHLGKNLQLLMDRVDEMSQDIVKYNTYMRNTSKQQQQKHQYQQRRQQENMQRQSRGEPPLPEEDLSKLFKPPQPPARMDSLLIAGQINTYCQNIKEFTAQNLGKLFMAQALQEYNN

CC(NC(=O)CCl)c1cnn(C2CC2)c1 (centres undefined)
active: BAP1 -2.22
inactive: ALG13 0.171 | ATXN3 -0.145 | EIF3F -0.625 | EIF3H 0.172 | FAM105A -0.0989 | OTUB1 -0.137 | OTUD4 -0.268 | OTUD5 -0.626
